# Screens as filed in PubChem.
# Most compounds without a hit are left out; they make up all but 12% or so of the library.
# Cav3 T inh: human Cav3.2 channel inhibition, primary screen; AID 449739; 4% of 100,000 active; B-score at 10 µM; O95180; Cav3.2-expressing cells, Fluo-4 calcium fluorescence FDSS; hits give low values;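 active = single-dose well whose peak fluorescence ratio is a statistical outlier from its plate by either plate-standardised score or position-corrected B-score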
# D1 allo mod: D1 dopamine receptor (human) allosteric modulation; HEK293 D1, CRE-luciferase, dopamine EC30 potentiation; actives deviate in either direction; B-score at 10 µM; 5.9% of 58,000 active; AID 641;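 active = luminescence count or its row- and column-corrected plate score outside the 99.7% band of the plate's sample wells, on either side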
# PLAP act: activators of human placental alkaline phosphatase. activation fold at 20 µM. P05187. purified PLAP enzyme, luminescent substrate read-out; hits give high values. 1.2% of 96,000 active; in the data active = activation fold above about 2
# Target sequence (P05187 whole entry, looked up): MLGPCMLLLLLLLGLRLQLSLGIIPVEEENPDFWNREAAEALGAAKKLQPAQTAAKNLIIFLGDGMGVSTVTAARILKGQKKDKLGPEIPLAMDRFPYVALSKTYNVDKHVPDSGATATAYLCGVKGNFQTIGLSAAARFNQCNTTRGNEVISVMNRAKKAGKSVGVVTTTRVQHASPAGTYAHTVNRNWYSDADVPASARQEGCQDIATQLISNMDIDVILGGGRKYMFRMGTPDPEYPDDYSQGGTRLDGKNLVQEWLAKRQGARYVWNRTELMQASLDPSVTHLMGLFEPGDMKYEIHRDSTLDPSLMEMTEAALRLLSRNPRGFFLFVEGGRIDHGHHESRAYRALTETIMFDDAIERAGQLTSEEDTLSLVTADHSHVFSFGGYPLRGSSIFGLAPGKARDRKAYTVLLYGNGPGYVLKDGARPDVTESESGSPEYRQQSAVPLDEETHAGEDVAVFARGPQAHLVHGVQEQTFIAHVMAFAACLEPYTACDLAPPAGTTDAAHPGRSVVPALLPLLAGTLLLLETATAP
# hDAT+cocaine: human DAT dopamine uptake with cocaine, either direction. Q01959. LLC-PK1 hDAT cells, [14C]-dopamine uptake with cocaine IC80; actives deviate in either direction. B-score at 10 µM. 1.3% of 110,000 active. AID 449768;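 active = Z score or B-score, a plate-position-corrected score, falls beyond the plate's 99.7% confidence bounds, in either direction; inactive = both scores lie inside the 99.7% bounds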;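 also: scored against the spread of the other compound wells on the same plate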
# PostGolgi yeast: growth inhibition of a yeast mutant, post-Golgi transport screen; post-Golgi transport phenotypic cell assay; inhibition, % at 10 µM; 0.9% of 98,000 active;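 also: yeast cells grown in 1536-well plates; yeast grown about 18 h at 30C before absorbance read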
# PostGolgi ctrl: growth of the yeast control strain, post-Golgi counter-screen. 5% of 98,000 active. AID 738. inhibition, % at 10 µM. efflux-deficient yeast background strain, growth absorbance A615, 16 h
# * hit, by the source's call; x = no result shown. Rule as the data show it, unless noted: active = inhibition above about 30%; inactive = the rest.
SMILES,Cav3 T inh,D1 allo mod,PLAP act,hDAT+cocaine,PostGolgi yeast,PostGolgi ctrl
Nc1cc(=O)[nH]c(SCc2nc3ccccc3n2Cc2ccccc2)n1,-0.85,0.0091,x,-0.0053,x,x
CCc1nn2c(=O)cc(CSc3nc4sc5c(c4c(=O)n3C)CCCC5)nc2s1,x,0.21,x,x,x,x
Cc1cc(C#N)c(C)n1-c1cc(S(=O)(=O)N2CCOCC2)ccc1N1CCCC1,0.48,x,1.3,1.3,3,27
CC(C)c1nc(CN(C)C(=O)N[C@H](C(=O)N[C@@H](Cc2ccccc2)C[C@H](O)[C@H](Cc2ccccc2)NC(=O)OCc2cncs2)C(C)C)cs1,-5.6*,x,x,0.85,x,x
CCCC(=O)CN1C(=O)C2(OCCO2)c2ccccc21,0.0084,0.4,0.9,-1.9,-3,7
CC(C)N=C(NC#N)SCc1ccc(F)cc1,0.75,-0.6,0.9,-1.1,2,9
O=C1CC(N2CCN(c3nc4ccccc4s3)CC2)C(=O)N1Cc1cccs1 (stereo not drawn),-1.2,-0.51,1.5,0.61,93*,102*
O=C(C1CCC(Cn2c(=O)[nH]c3ccccc3c2=O)CC1)N1CCN(c2ccccc2)CC1 (stereo not drawn),x,0.27,x,x,x,x
COc1ccc(S(=O)(=O)N2CCC(n3cnc4cc(C(F)(F)F)ccc43)CC2)cc1,-6.2*,2.4,1.8,1.6,-2,41*
O=C1c2ccccc2C(=O)N1CCCCN(C(=O)c1ccco1)c1ccc(Cl)cc1,-8.5*,2.7,1.4,0.93,2,31*
Cc1cc2nncn2c2ccccc12,0.85,x,1.3,-1.2,2,0
CN(C)C(CNS(=O)(=O)c1ccc(Cl)cc1)c1cccnc1 (stereo not drawn),0.09,x,1,-0.63,-8,8
Cc1ccc2c(c1)cc(CN(Cc1cccs1)C(=O)c1ccco1)c1nnnn12,-0.67,x,1.4,0.56,6,42*
COc1ccc(C(C)=O)cc1CSc1nc2cc(Cl)ccc2o1,-0.12,x,0.8,-0.016,-6,47*
Cc1nn(C)cc1/C=N/NC(=O)C(C)(C)Oc1ccc(Cl)cc1,0.8,x,1.4,0.38,-4,2
CCN(CCCNC(=O)COc1cc(=O)n(CC)c2ccccc12)Cc1ccccc1,0.1,-1.9,1.6,-0.26,-8,38*
CC(C)C[C@H]1C(=O)N2CCC[C@H]2[C@]2(O)O[C@](NC(=O)C3C=C4c5cccc6[nH]c(Br)c(c56)C[C@H]4N(C)C3)(C(C)C)C(=O)N12 (stereo partly drawn),-5.6*,x,x,1.9,x,x
CCOc1ccc2cc(C#N)c(SCC(=O)NC(C)CC)nc2c1 (stereo not drawn),-0.008,-0.24,0.9,-0.27,-7,7
Cc1cccc2cc(CN(Cc3ccc(F)cc3)C(=O)C(F)(F)F)c3nnnn3c12,0.42,x,x,-0.85,x,x
COC(=O)c1ccc(NC(=S)N2CCN(Cc3cccc(C)c3)CC2)cc1,-4.4*,x,1.1,1.3,-1,1
Cc1cc(C(=O)CSc2nnc(-c3ccco3)o2)c(C)n1Cc1ccco1,0.53,-0.4,0.9,0.42,-5,-2
C[C@H](O)[C@@]1(O)CC[C@H]2[C@@H]3CC[C@@H]4C[C@H](O)CC[C@]4(C)[C@H]3CC[C@@]21C,-1.1,x,x,0.25,x,x
O=C(OCn1nnc2ccccc2c1=O)c1cccnc1Cl,0.46,x,0.8,-0.54,3,2
CCn1c(SCc2nc3sc(C(=O)O)c(C)c3c(=O)[nH]2)nc2ccccc21,x,x,2.3*,x,16,0
CCCCCN(CCCCC)C(=O)C(CCC(=O)O)NC(=O)c1ccc(Cl)c(Cl)c1 (stereo not drawn),-8.5*,x,x,1.9,x,x
SMILES,Cav3 T inh,D1 allo mod,PLAP act,hDAT+cocaine,PostGolgi yeast,PostGolgi ctrl
Cc1cc(C(=O)OCC(=O)Nc2nc(-c3ccccc3)cs2)c(C)o1,0.24,0.12,1,-0.23,-6,-3
O=C(Nc1ccc2c(c1)N(Cc1ccccc1)C(=O)c1ccccc1S2)NC1CC1,-0.77,x,2.1*,0.2,-6,7
CN1/C(=N\O)c2cccc3cccc1c23,-4.4*,-0.4,1,1.3,-12,7
O=C(COc1ccc(Cl)cc1Cl)Nc1ccccn1,-0.92,-4.5*,0.9,0.0032,14,11
CCOC(=O)c1oc2ccccc2c1NC(=O)c1cccc(OC)c1,-0.29,0.51,1.1,0.16,4,6
Cc1oc(-c2ccccc2F)nc1CN1CCC(C(=O)NC2CCCc3ccccc32)CC1 (stereo not drawn),-3.8,x,2*,0.73,-1,3
Cc1cccc(/C=N\NC(=O)c2sccc2-n2cccc2)c1,-4.1*,x,0.9,1.3,-3,4
COc1ccc(-c2nc(C#N)c(N3CCc4ccccc4C3)o2)cc1OC,-0.24,x,1.1,1,5,33*
CCN(CC)C(=O)CSc1nc2ccc(NC(=O)CSc3nccn3C)cc2s1,0.4,0.13,x,1.2,-5,-5
COc1ccc2nc(-c3ccc(F)cc3)sc2c1,0.095,x,x,-0.65,x,x
N#Cc1cccc(NC(=O)CSc2ccc3c4c(cccc24)C(=O)c2ccccc2-3)c1,-5.6*,x,1.2,-0.34,2,0
